# Measurements taken from the supplement of paper PMC13094657.
# ± gives the standard deviation of the averaged measurements.
# Tests used:
# MDA-MB-231 [1] = assay: cell viability relative to vehicle unstimulated control (fraction); higher = more viable cells; details: pre-treatment time: 18 h then 24 h IFNg/TNF
# MDA-MB-231 [2] = assay: kynurenine production, fold change vs DMSO IFNg/TNF control; higher = more kynurenine produced (less inhibition); details: pre-treatment time: 18 h then 24 h IFNg/TNF
# Method in brief: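 In 96-well plates, MDA-MB-231 cells (7 × 10^4/well) were given 24 h to settle, pre-treated for 18 h with each natural product in 0.1% DMSO, and stimulated for 24 h with IFNγ (1 U/ml) and TNF (6.25 ng/ml) at 37°C. Supernatants were processed with trichloroacetic acid and p-dimethylaminobenzaldehyde and read at 492 nm against 0–100 μM standards. In the first screening round, kynurenine production, as fold change over same-plate cytokine-stimulated vehicle wells, was averaged over duplicate plates.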
# 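Wherever cell viability relative to vehicle unstimulated control is given: viability of the cells left after supernatant collection, read with Deep Blue dye added for 4 h, as absorbance at 570 nm minus 600 nm.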
SMILES,cell viability (MDA-MB-231 [1]),kynurenine production (MDA-MB-231 [2])
CC(CC(=O)C[C@](C)(O)[C@H]1CC(=O)[C@@]2(C)C3=C(C(=O)C[C@]12C)[C@@]1(C)CCC(=O)C(C)(C)[C@@H]1C[C@@H]3O)C(=O)O (some centres undefined) [Ganoderic acid N] (compound dose: 10 uM),1.03 ± 0.053,0.857 ± 0.12
O=C(O)C1=CO[C@@H](O[C@@H]2O[C@H](CO)[C@@H](O)[C@H](O)[C@H]2O)[C@@H]2C(CO)=C[C@H](O)[C@H]12 [Deacetylasperulosidic acid] (compound dose: 10 uM),1.01 ± 0.024,1.07 ± 0.041
"O=c1ccn2c(n1)O[C@H]1[C@H](O)[C@@H](CO)O[C@H]12 [2,2'-Anhydrouridine] (compound dose: 10 uM)",0.906 ± 0.036,0.923 ± 0.092
CC12CCC(C1)C(C)(C)C2O (centres undefined) [Fenchyl alcohol] (compound dose: 10 uM),1.03 ± 0.041,0.817 ± 0.31
C[C@@H]1C(=O)O[C@H]2C[C@@]34[C@H]5C[C@@H](C(C)(C)C)[C@]36[C@@H](OC(=O)[C@@H]6O)O[C@@]4(C(=O)O5)[C@]21O [Ginkgolide A] (compound dose: 10 uM),1.03 ± 0.13,1.2 ± 0.084
C[C@@H]1CC[C@]2(C)CC[C@]3(C)C(=CC(=O)C4[C@@]5(C)CC[C@@H](O)[C@](C)(C(=O)O)C5CC[C@]43C)C2[C@H]1C (stereo partly drawn) [11-Keto-beta-boswellic acid] (compound dose: 10 uM),0.949 ± 0.013,0.94 ± 0.12
CC1(C)CC[C@]2(C(=O)O)CCC3=C([C@@H](CCl)C[C@@H]4[C@@]5(C)C[C@H](O)[C@H](O)[C@@](C)(C(=O)O)[C@@H]5CC[C@@]34C)[C@@H]2C1 [Tenuigenin] (compound dose: 10 uM),0.983 ± 0.068,0.952 ± 0.2
CC(=O)OCc1cocc2c(C=O)ccc1-2 [Baldrinal] (compound dose: 10 uM),1.006 ± 0.006,0.785 ± 0.064
CC1(C)CC[C@]2(C(=O)O)CC[C@]3(C)C(=CC[C@@H]4[C@@]5(C)CC[C@H](O[C@@H]6O[C@H](C(=O)O)[C@@H](O)[C@H](O[C@@H]7OC[C@@H](O)[C@H](O)[C@H]7O)[C@H]6O)C(C)(C)[C@@H]5CC[C@]43C)[C@@H]2C1 [Momordin Ic] (compound dose: 10 uM),1.07 ± 0.023,0.967 ± 0.2
O=C(O)/C=C/c1ccccc1O [O-coumaric acid] (compound dose: 10 uM),0.976 ± 0.097,0.9916 ± 0.006
Cc1cc(O)c2c(c1)C(=O)c1cc(O)cc(O[C@@H]3O[C@H](CO)[C@@H](O)[C@H](O)[C@H]3O)c1C2=O [Emodin-8-glucoside] (compound dose: 10 uM),0.9845 ± 0.0046,0.872 ± 0.14
CCOC(=O)/C=C/c1ccccc1 [Ethyl cinnamate] (compound dose: 10 uM),0.988 ± 0.085,1.14 ± 0.11
C[C@@H]1[C@H]2[C@H](O[C@@H]3O[C@H](CO)[C@@H](O)[C@H](O)[C@H]3O)OC=C(C(=O)O)[C@H]2C[C@@H]1O [Loganic acid] (compound dose: 10 uM),0.999 ± 0.016,1.01 ± 0.16
CSC(=O)OCC1=C[C@@H]2OC(=O)C3=CO[C@@H](O[C@@H]4O[C@H](CO)[C@@H](O)[C@H](O)[C@H]4O)[C@H]1[C@@H]32 [Paederoside] (compound dose: 10 uM),1.14 ± 0.027,0.937 ± 0.11
CC(C)=CCC[C@](C)(O)[C@H]1CC[C@]2(C)[C@@H]1[C@H](O)C[C@@H]1[C@@]3(C)CC[C@H](O)C(C)(C)[C@@H]3[C@@H](O[C@@H]3O[C@H](CO)[C@@H](O)[C@H](O)[C@H]3O[C@@H]3OC[C@@H](O)[C@H](O)[C@H]3O)C[C@]12C [Notoginsenoside R2] (compound dose: 10 uM),1.04 ± 0.031,1.24 ± 0.12
C[C@H]1O[C@@H](O[C@H]2CC[C@@]3(C)[C@@H](CC[C@]4(C)[C@@H]3C=CC3=C5CC(C)(C)CC[C@]5(CO)[C@@H](O)C[C@]34C)[C@]2(C)CO)[C@H](O[C@@H]2O[C@H](CO)[C@@H](O)[C@H](O)[C@H]2O)[C@@H](O[C@@H]2O[C@H](CO)[C@@H](O)[C@H](O)[C@H]2O)[C@H]1O [Buddlejasaponin IVb] (compound dose: 10 uM),1.07 ± 0.067,1.34 ± 0.071
C=C1C(=O)O[C@@H]2/C=C(\C)C[C@@H]3C=C(C[C@H](OC(=O)/C(C)=C\C)[C@@H]12)C(=O)O3 [Scabertopin] (compound dose: 10 uM),0.873 ± 0.022,0.182 ± 0.087
